Hits are enriched below; roughly 5.4% of the tested compounds scored in any of these assays.
RORgamma inh: blocks mouse ROR gamma transcriptional activity | P51450 | Drosophila S2 Gal4-RORgamma UAS-luciferase reporter, 20 h | Potency, µM (highest dose often 53.6 µM), for the others: at the highest dose activity change, negative = inhibition, usual class: inhibitors | hit rate 5.4% among 310,000; note: potency is the fitted concentration of half-maximal effect; % is set by controls: 0 for no effect and ±100 for the full control effect; nearly all actives have a fitted effect of over 60% in size
Target sequence (P51450 whole entry, looked up, the tested form may be a part): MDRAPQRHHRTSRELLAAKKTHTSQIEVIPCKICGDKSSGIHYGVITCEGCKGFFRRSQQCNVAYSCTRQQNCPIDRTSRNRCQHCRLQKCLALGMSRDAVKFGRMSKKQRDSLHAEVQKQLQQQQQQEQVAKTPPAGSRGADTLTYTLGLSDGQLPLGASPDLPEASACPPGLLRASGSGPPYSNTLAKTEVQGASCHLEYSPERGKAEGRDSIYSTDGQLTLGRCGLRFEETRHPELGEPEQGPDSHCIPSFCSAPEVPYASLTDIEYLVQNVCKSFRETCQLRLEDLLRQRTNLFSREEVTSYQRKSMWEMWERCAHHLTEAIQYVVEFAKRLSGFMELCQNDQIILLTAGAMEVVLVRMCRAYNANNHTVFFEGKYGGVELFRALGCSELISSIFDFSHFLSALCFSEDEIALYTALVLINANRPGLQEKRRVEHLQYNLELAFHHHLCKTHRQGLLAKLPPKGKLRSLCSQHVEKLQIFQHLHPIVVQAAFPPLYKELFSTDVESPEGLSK
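Drosophila S2 cells stably expressing Gal4-DBD/mouse RORγ fusion under metallothionein promoter plus UAS-luciferase; compound 1 h, then 700 uM CuSO4 induction for 20 h at ambient temperature; inhibition read as reduced luminescence.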
CtBP-E1A blk: blocks the CtBP interaction with E1A; AlphaScreen GST-E1A/His-CtBP binding, 1536-well; hits give low values; activity change, % (no concentration beside the values); hit rate 0.49% among 340,000; in the data active = activity change below about -65%; inconclusive = mostly about -30% to -63%; note: % is set by controls: 0 for no effect and ±100 for the full control effect
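Steps: dispense buffer (Tris pH 8.0, NaCl 300 mM, TCEP 1 mM, BSA, Tween 20); add 5X protein mix (GST-E1A, His-CtBP, 125 nM each); pin 23 nL compound; 2 h at 37 °C, dark; add 5X beads (50 ug/mL); 1 h; read.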
p53 reactivator: restores transcriptional activity of mutant p53; hit rate 0.063% among 320,000; Potency, µM (top dose mostly 92.2 µM), for inactives: at the highest dose activity change, positive = activation, hits mostly activators; H1299 p53-A138V BP100-luciferase reporter, luminescence, 24 h; AID 504706; note: potency is the fitted concentration of half-maximal effect; % of control where 0% means no effect; nearly all actives have a fitted effect of over 45% in size
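p53-null H1299 cells stably carrying temperature-sensitive p53-A138V and a BP100-luciferase reporter were pinned with compounds (4-point, 1:5 series) and held 24 hrs at 37 deg C. Luminescence was read 10 min after detection reagent.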
VP16 counter: counter-screen for ROR gamma inhibitors: Gal4-VP16 reporter | Drosophila S2 Gal4-VP16 UAS-luciferase, luminescence, 20 h | Potency, µM (highest dose often 53.6 µM), for the others: at the highest dose activity, negative = inhibition, hits mostly inhibitors | hit rate 3.5% among 310,000;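 note: Gal4-VP16 expression switched on by copper sulfate through the metallothionein promoter; potency is the fitted concentration of half-maximal effect; % is set by controls: 0 for no effect and ±100 for the full control effect; nearly all actives have a fitted effect of over 50% in size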
Six1-Eya2 inh: inhibitors of human Six1/Eya2 interaction; AID 651725; hit rate 0.56% among 360,000; activity change, % (no concentration beside the values); Q15475+O00167; AlphaScreen GST-Six1/His-Eya2 binding, biochemical; hits give low values; in the data active = activity change below about -65%; inconclusive = mostly about -30% to -63%; note: % is set by controls: 0 for no effect and ±100 for the full control effect
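GST-Six1 + His-Eya2 (5X stock: 250/500 nM); Tris pH 8.0, 300 mM NaCl, 0.05% BSA, 0.02% Tween 20; GSH donor/Ni acceptor beads; 1 h 37 °C dark; AlphaScreen readout.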
* hit, by the source's call; ? = inconclusive; nt = no result shown; [ ] = remark or other dose. Unless noted, calls come from the whole dose curve; as a rule, active = well fitted curve in the direction sought with a large enough effect; inconclusive = small, poorly fitted or top-dose-only effect, or another doubt; inactive = no such curve, though single readings can be large; an effect the other way counts as inactive or inconclusive.

SMILES	RORgamma inh	CtBP-E1A blk	p53 reactivator	VP16 counter	Six1-Eya2 inh
CCOc1ccc(N(C(C)C(=O)N2CCOCC2)S(C)(=O)=O)cc1 (stereo not drawn)	8.1%	5.5	5.1%	-4.2%	-1.2
CC1CCCN(C2(O)C(=O)Nc3ccc([N+](=O)[O-])cc32)C1 (stereo not drawn)	-9.7%	nt	-2.8%	-18.7%	-0.2
O=C1CS/C(=C/C(=O)c2cccc(Cl)c2)N1	5.62µM*	0.0	-1.9%	?	9.2
CCOc1ccc(NC(=S)Nc2ccc(Br)cc2Cl)cc1	14.1µM*	-9.5	16.4%	?	2.9
COCCN(Cc1cc2cc3c(cc2nc1Cl)OCO3)C(=O)c1ccc(C)cc1	1.58µM*	nt	13.1%	?	-3.6
O=[N+]([O-])c1cc(S(=O)(=O)C(F)(F)F)ccc1Sc1nc2ccccc2[nH]1	?	-8.4	-14.8%	?	-4.7
CC(/C=N/Nc1nc2ccccc2[nH]1)=C\c1ccccc1	6.31µM*	2.9	?	7.08µM*	4.6
CCCN1CNC(=S)N(c2cccc(C)c2)C1	11.2µM*	-9.8	-3.1%	-23.7%	4.7
Cc1ccc(C)c(-n2c3nc(=O)[nH]c(=O)c-3cc3cc([N+](=O)[O-])ccc32)c1	10µM*	-18.9	-18.7%	11.2µM*	-15.5
CO[C@@H]1COC(=O)[C@H](COCc2ccccc2)NC(=O)C/C=C\[C@@H](C)[C@H](OC)COC(=O)[C@H](COCc2ccccc2)NC(=O)C/C=C\[C@H]1C	-5.4%[10 µM]	nt	nt	-6.9%[10 µM]	nt
C=CCn1c(C(C)C)nc2ccccc21	11.2µM*	-18.6	-2.2%	-5.0%[10 µM]	3.3
Cc1ccc(-n2[nH]c(C)c(C=Nc3ccc(S(=O)(=O)Nc4nccs4)cc3)c2=O)c(C)c1	1.3%	nt	-0.8%	-7.8%	nt
O=C(CNC(=O)c1nc[nH]c1C(=O)N1CCc2ccccc2C1)OCc1ccccc1	14.1µM*	-25.4	nt	?	5.9
Cc1ccc2nc(-c3ccc4c(c3)OCCO4)cn2c1	0.398µM*	-6.5	-14.0%	1.12µM*	-2.0
COc1ccc(CNC(=O)CS(=O)Cc2nc(-c3ccc(C)cc3)oc2C)cc1 (stereo not drawn)	12.6µM*	0.0	-7.7%	1.3%	12.7
Cc1ccc(NC(=S)NCc2ccc(F)cc2)c(C)c1	5.62µM*	-10.0	-0.1%	5.62µM*	-1.4
CC(=O)c1c(C)[nH]c(C(=O)Nc2ccc(C)cn2)c1C	2µM*	-5.1	-9.9%	?	-0.6
O=C(/C=C/c1ccco1)NC(=S)Nc1ccc(N2CCOCC2)c(Cl)c1	1.78µM*	-1.2	-2.0%	-18.8%	0.0
O=C(NC(=S)Nc1ccccc1Br)c1ccco1	?	-14.1	?	?	-4.9
CCN(C(=O)CN1C(=S)NC(C)(C)CC1C)c1ccc(C)c(C)c1 (stereo not drawn)	7.08µM*	4.7	-5.4%	?	-0.3
O=C(C#Cc1ccccc1)c1cccc([N+](=O)[O-])c1	5.62µM*	8.0	-14.2%	6.31µM*	-7.4
CCOc1ccc(/C=N\NC(=O)CC(=O)NCCc2ccccc2)cc1	nt	-0.7	nt	nt	-3.4
CC(C)CNc1ncnc2c1ncn2[C@H]1CN(C2CCCC2)C[C@@H](CO)O1	nt	-15.8	nt	nt	39.1
COc1ccc(-c2noc(CCCC(=O)O)n2)cc1	0.316µM*	7.3	-24.1%	0.355µM*	-1.7
O=S(=O)(c1ccccc1)N1CCC2(CCN(c3ccc(-c4ccccc4)cc3)CC2)CC1	-4.9%	nt	nt	18.4%	nt
SMILES	RORgamma inh	CtBP-E1A blk	p53 reactivator	VP16 counter	Six1-Eya2 inh
Cc1ccc(SCCNC(=S)Nc2cc(C)ccc2C)cc1	6.31µM*	-0.4	1.2%	7.94µM*	-23.0
Cc1cc(C)c(C)c(OCCCn2ccnc2)c1	15.8µM*	-4.7	-3.4%	-10.4%	-12.1
Cc1c(C)n(Cc2ccccc2)c2ccc(C(=O)O)cc12	nt	-11.9	nt	nt	-13.5
COc1cccc(NC(=S)N(CCCN2CCOCC2)C(C)c2cc3ccccc3o2)c1 (stereo not drawn)	11.2µM*	nt	4.8%	?	-6.3
CC(=O)Nc1cccc(NC(=S)Nc2cccc3ccccc23)c1	12.6µM*	3.5	?	?	-10.7
COc1ccccc1-c1cnn2c(NC3CCCC3)cc(C)nc12	10µM*	40.3	25.5%	?	10.7
N#Cc1ccc(-c2cccnc2)nc1SCC(=O)Nc1sc2c(c1C#N)CCC2	12.6µM*	-4.0	-1.6%	?	-3.7
Cc1ccc(OCC(=O)Nn2c(C)nc3ccccc3c2=O)c(C(C)C)c1	-18.8%	-1.5	14.0%	22.4µM*	-0.4
CCOC(=O)c1ccc(NC(=O)c2nc[nH]c2C(=O)N[C@H](C)CO)cc1	nt	-0.3	nt	nt	-2.9
CC1(Cc2cc(Cl)ccc2C(F)(F)F)C(=O)Nc2ccc(OC(F)(F)F)cc21 (stereo not drawn)	nt	5.2	nt	nt	3.3
CC1=C(C(N)=O)C(c2cccs2)NC(=S)N1 (stereo not drawn)	-8.0%	4.1	-0.3%	6.5%	0.4
CCOC(=O)c1c(NC(=S)Nc2cccc(C)c2)sc2c1CC(C)(C)SC2	2µM*	-9.6	10.5%	2µM*	-25.3
O=C(CCCc1nc(-c2ccccc2)no1)NCc1cccnc1	?	0.4	9.9%	5.62µM*	-2.1
CN(C)C(=O)c1ccc(-c2cc(NCc3cccnc3)ncn2)cc1	-30.5%	nt	nt	-7.9%	nt
CC(C)Oc1cccc(C(=O)NC(=S)Nc2cccc(NC(=O)c3ccccc3Cl)c2)c1	11.2µM*	-2.0	8.8%	8.91µM*	-0.2
Cc1ccccc1-c1nc(N2CCN(C)CC2)c2ccccc2n1	-26.2%	nt	nt	6.1%	nt
CC(C)N(C)C	1.3%	nt	nt	-6.8%	nt
CCOc1ccccc1CN1CCNC(=O)C1CC(=O)NCCCn1cccn1 (stereo not drawn)	-11.8%	0.8	2.9%	-7.1%	4.0
Cc1cccc(NC(=O)C2CCCC2)c1	39.2%	4.9	13.3%	-5.4%	5.0
O=C(/C=C/c1ccnc2ccccc12)c1cccs1	?	3.3	-4.0%	14.1µM*	-8.0
CN1/C(=C\C=N\NC(=O)c2ccc(O)cc2)C(C)(C)c2ccccc21	4.47µM*	-3.2	-1.5%	2.51µM*	-20.6
CCOC(=O)c1ccc(NC(=O)c2ccc3c(c2)C(=O)N(Cc2cccnc2)C3=O)cc1	-51.8%	-8.7	2.3%	11.2µM*	-8.3
COc1cc([N+](=O)[O-])ccc1NC(=O)N1CCCCCC1	12.6µM*	3.1	-26.2%	?	-7.5
CN(C)c1ncc2nc(-c3ccccc3)c(=O)n(Cc3cccs3)c2n1	-12.7%	nt	nt	-4.3%	nt
CCOc1ccc(N(CCCCO)C(=S)NC(=O)c2ccc(C)c(Br)c2)cc1	2.51µM*	-10.9	-0.7%	5.62µM*	-5.8
